Bioassay records from PubChem BioAssay.
Hits are enriched below; roughly 12% of the tested compounds scored in any of these assays.
JMJD2A Tudor – JMJD2A Tudor domain (human) inhibition | AlphaScreen JMJD2A-Tudor / H3K4me3 peptide binding | 390,000 tested, 4.4% active | Potency, µM (doses to about 114 µM), for the others: at the top dose activity change, negative = inhibition, hits mostly inhibitors | O75164; further: potency means the concentration at half of the fitted maximal effect; on the % scale 0 is the no-effect control and ±100 the full control effect; nearly all actives have a fitted effect of over 50% in size
G9a inh – G9a (human) methyltransferase inhibition; Q96KQ7; G9a H3K9 monomethylation, AlphaScreen, 2 h; Potency, µM (top dose mostly 102 µM), for the others: at the top dose activity, negative = inhibition, usual class: inhibitors; 350,000 tested, 8.8% active; AID 504332; further: potency means the concentration at half of the fitted maximal effect; on the % scale 0 is the no-effect control and ±100 the full control effect; nearly all actives have a fitted effect of over 75% in size
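Readings reflect AlphaScreen signal from monomethyl-H3K9 antibody detection. HMT at 20 nM; substrate b-H3K9 500 nM; cofactor SAM 20 uM; 2 h RT reaction; compounds tested as titrations in qHTS with 15 min preincubation.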
PI5P4K alpha inh – inhibitors of human PI5P4K alpha | P48426 | PI5P4Kalpha enzyme, ADP-Glo luminescence, 60 min; hits give low values | max response, % | 330,000 tested, 1.2% active | AID 652105; active means max response of -50% or lower; inconclusive means between -30% and -50%; inactive means -30% or higher; further: value at the top dose of about 77 µM; on the % scale 0 is the no-effect control and ±100 the full control effect
Target sequence (P48426 whole entry, looked up): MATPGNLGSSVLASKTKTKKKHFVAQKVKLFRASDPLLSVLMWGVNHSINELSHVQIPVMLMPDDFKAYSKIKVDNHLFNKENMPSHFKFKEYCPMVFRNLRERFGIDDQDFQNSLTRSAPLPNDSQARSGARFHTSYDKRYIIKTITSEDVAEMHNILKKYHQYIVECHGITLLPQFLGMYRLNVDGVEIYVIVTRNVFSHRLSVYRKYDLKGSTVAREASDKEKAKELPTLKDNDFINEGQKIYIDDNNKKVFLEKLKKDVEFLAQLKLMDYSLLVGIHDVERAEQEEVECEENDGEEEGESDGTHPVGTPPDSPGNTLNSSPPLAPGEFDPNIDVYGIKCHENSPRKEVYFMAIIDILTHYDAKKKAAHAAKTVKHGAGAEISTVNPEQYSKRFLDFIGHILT
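Luminescence from ADP-Glo served as readout of PI5P4Kalpha activity in a qHTS format. Reaction: enzyme, substrate, compound, ATP at 5 microM final, 60 min at RT.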
PLK1 PBD block – inhibitors of human PLK1 polo-box domain binding. P53350. Plk1 PBD binding of FITC phosphopeptide, fluorescence polarization. Potency, µM, without a hit: max response, negative = inhibition, usual class: inhibitors. 360,000 tested, 2.8% active; further: potency means the concentration at half of the fitted maximal effect; series mostly up to about 57 µM; on the % scale 0 is the no-effect control and ±100 the full control effect; nearly all actives have a fitted effect of over 65% in size
BAZ2B block – BAZ2B (human) inhibition. Q9UIF8. AlphaScreen BAZ2B-H3K14Ac peptide displacement. Potency, µM (highest dose often 114 µM), inactives show top-dose activity change, negative = inhibition, most hits filed as inhibitors. 360,000 tested, 4.4% active; further: potency means the concentration at half of the fitted maximal effect; on the % scale 0 is the no-effect control and ±100 the full control effect; nearly all actives have a fitted effect of over 60% in size
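AlphaScreen displacement: compounds (up to 110uM) incubated 30 min at room temperature with a preformed 50 nM BAZ2B/50 nM biotinylated H3K14Ac peptide complex in PBS pH 7.4 with Tween-20. Donor and acceptor beads at 10 ug/mL final added, 20 min light-protected before reading.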
HP1b chromo inh – blocks HP1-beta chromodomain binding to methylated histone tails | P83916 | AlphaScreen HP1-beta / biotin-H3K9me3 peptide binding | Potency, µM (series often up to 114 µM), for inactives: at the highest dose activity change, negative = inhibition, actives largely listed as inhibitors | 390,000 tested, 0.56% active; further: potency means the concentration at half of the fitted maximal effect; nearly all actives have a fitted effect of over 70% in size
Target sequence (P83916 whole entry, looked up): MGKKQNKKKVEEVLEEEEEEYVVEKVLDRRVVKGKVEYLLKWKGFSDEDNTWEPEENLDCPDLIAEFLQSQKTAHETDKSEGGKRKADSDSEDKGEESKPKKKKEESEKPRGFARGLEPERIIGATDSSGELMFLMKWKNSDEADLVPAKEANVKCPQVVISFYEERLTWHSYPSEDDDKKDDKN
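Compound inhibition of the preformed complex between 50 nM HP1-beta and 50 nM biotinylated H3K9me3 peptide was read by AlphaScreen. Buffer was PBS pH 7.4 with 0.01% Tween-20. Incubations ran 30 min at room temperature, with 10 ug/mL donor/acceptor beads.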
An asterisk follows results filed as active; ? = inconclusive; · = not tested or not shown; ! = not active in a repeat; [ ] = remark or other dose. Unless noted, the call rests on the fitted dose curve; in most records, active means well fitted curve in the direction sought with a large enough effect; inconclusive means small, poorly fitted or top-dose-only effect, or another doubt; inactive means no such curve, though single readings can be large; an effect the other way counts as inactive or inconclusive.

SMILES	JMJD2A Tudor	G9a inh	PI5P4K alpha inh	PLK1 PBD block	BAZ2B block	HP1b chromo inh
Cc1ccc(CNC(=O)c2nccnc2C(=O)O)cc1	?	50.1µM*	1.2	-0.9%	-11.4%	3.8%
O=C(O)c1ccccc1SC1CC(=O)N(c2ccccc2)C1=O (stereo not drawn)	?	?	2.9	-11.5%	-19.7%	17.6%
NC(=O)N1N=C2/C(=C/c3ccccc3)CCCC2C1c1ccccc1 (stereo not drawn)	-23.3%	9.6%	-3.5	-2.9%	-17.0%	-2.9%
COc1ccc(NC(=O)COc2ccc(C)c(C)c2)cc1S(=O)(=O)N1CCCCC1	-12.4%	56.2µM*	1.7	3.9%	1.6%	30.5%
COc1cc(CNc2ccc(N3CCN(C(C)=O)CC3)cc2)ccc1OCc1ccc(F)cc1	?	3.98µM*	1.0	-5.3%	22.4µM*	?
Cc1c(C(=O)N2CCC[C@H]2C(N)=O)oc2c(F)cccc12	4.7%	·	-2.0	5.2%	0.7%	35.4%
Cc1cccc(CNC(=O)CN2C(=O)CCn3nc(-c4cn(C)c5ccccc45)cc32)c1	-30.4%	-9.4%[59 µM]	·	·	-19.2%	-3.0%[57 µM]
CCNc1ccc(S(=O)(=O)N(C)C)cc1NCC(=O)Nc1ccccc1Cl	?	39.8µM*	0.6	-13.6%	?	-23.6%
CCN(CC)c1ccc(CNc2nnnn2C)cc1	-10.3%	31.6µM*	-11.8	-12.2%	?	15.5%
CCOC(=O)c1cc(C)n(CC2CCC(C(=O)Nc3ccc(OC)cc3)CC2)c1C (stereo not drawn)	-4.1%	-1.4%[59 µM]	·	·	-20.0%	49.5%
Cc1n[nH]c(=S)n1/N=C/c1ccccc1	3.98µM*	10µM*	0.8	-8.9%	-7.4%	23.6%
COc1ccc(OC)c(CNC(=O)c2ccc3c(c2)c(C)c(C)n3C)c1	?	?	·	·	35.5µM*	-3.1%
N#Cc1ccc(COn2nnc3ccccc32)cc1	-10.1%	89.1µM*	4.5	-5.4%	3.7%	43.8%
CC(C)OCCCNC(=O)c1ccc2c(c1)N(Cc1c(F)cccc1Cl)C(=O)c1ccccc1S2	-8.7%	-4.8%[59 µM]	·	·	·	28.6%
CCN1CCN(CC#CCOc2ccccc2OC)CC1	0.794µM*	-46.6%[0.501 µM]	-6.7	-2.3%	22.4µM*	?
O=[N+]([O-])c1cccc(-c2nnc3ccc4ccccc4n23)c1	?	14.1µM*	-8.5	-9.2%	?	-16.9%
COCC(=O)N1CCC2(CC1)CN(C(c1ccccc1)c1ccccc1)C2	·	4.1%[12.7 µM]	·	·	·	·
CC(C)C[C@H]1CNC(=S)N1C[C@H]1CCCN1C[C@H](CC(C)C)N1C[C@H](Cc2ccc(O)cc2)N(CC2CCCCC2)C1=S	·	·	-4.9	-14.5%	·	·
CNC(=O)C1CCC(Cn2c(=O)c3sccc3n(CC(=O)N3CCCC3)c2=O)CC1 (stereo not drawn)	-9.7%	27.0%[59 µM]	·	·	-2.7%	34.1%
Cc1cc(Nc2ccc(Cl)cc2)n2ncnc2n1	-11.5%	·	-1.7	-5.8%	4.1%	46.0%
CCOc1ccc(/C=C/c2nc(C#N)c(NCCc3ccccc3)o2)cc1	-16.4%	1.9%[59 µM]	·	·	-19.8%	7.9%
Cn1nc(C(=O)Nc2nc3ccccc3[nH]2)ccc1=O	-35.4%	31.6µM*	-1.1	-12.5%	?	18.5%
CC1=NNC(=O)/C1=C\c1cn(-c2ccccc2)nc1-c1ccc(Cl)cc1	-20.1%	-7.2%[12.7 µM]	-1.5	5.32µM*	?	-10.1%
COc1ccc(N(C(=O)/C=C\C(=O)Nc2ccc(Cl)cc2)C(C(=O)NCc2ccco2)c2ccc(C)cc2)cc1 (stereo not drawn)	-33.6%	11.2µM*	·	·	?	19.1%
CC(SC(C)C(=O)NN=Cc1cccc(F)c1)C(=O)NN=Cc1cccc(F)c1 (stereo not drawn)	-15.9%	·	9.9	4.5%	·	16.7%[57 µM]
SMILES	JMJD2A Tudor	G9a inh	PI5P4K alpha inh	PLK1 PBD block	BAZ2B block	HP1b chromo inh
COc1ccc(N2Cc3cccc(C(=O)O)c3C2=O)cc1	44.7µM*!	31.6µM*	?	?	20µM*	?
COc1ccc(-c2cnc(C)o2)cc1S(=O)(=O)Nc1ccc(OC(F)(F)F)cc1	-19.9%	7.3%[12.7 µM]	·	·	?	30.8%
COCCn1ccc2c(OCC(=O)Nc3cccc(OC)c3)cccc2c1=O	-7.1%	-2.7%[59 µM]	·	·	-10.3%	8.7%
COCC(=O)N(C)c1nnc(-c2ccc([N+](=O)[O-])cc2)s1	-21.5%	30.4%	·	-2.5%	2.1%[57.1 µM]	49.9%
COc1ccc(Nc2nnc(SC(C(=O)Nc3ccc(OC)c(Cl)c3)c3ccccc3)s2)cc1 (stereo not drawn)	-18.5%	20µM*	3.4	-10.4%	-14.1%	0.8%
C=CCOc1c(Br)cc(CNn2nnnc2N)cc1OCC	9.9%	-41.6%[59 µM]	1.9	-0.2%	2.8%	34.9%
COc1ccc(/C=N/Nc2ncccc2[N+](=O)[O-])c(OC)c1	50.1µM*	28.2µM*	-20.9	-4.8%	39.8µM*	?
COc1ccc(C2CC(=O)CCN2S(=O)(=O)c2ccc(C)cc2)cc1 (stereo not drawn)	-5.5%	·	-4.0	-19.6%	·	37.1%
COCCn1c(SCC(=O)Nc2ccc(Br)cc2)nc2c([nH]c3ccccc32)c1=O	-8.1%	11.4%[59 µM]	·	·	5.6%	27.1%[57 µM]
COC(=O)C(C#N)c1nc2ccccc2nc1N1CCCC1 (stereo not drawn)	-29.1%	-38.9%[12.7 µM]	3.8	-8.7%	?	0.2%
Cn1cccc1/C=C1\CCc2ccccc2C1=O	44.7µM*	?	-7.6	-12.3%	39.8µM*	?
COCCCNC(=S)NNC(=O)c1csc(C)n1	-31.9%	23.0%	1.8	4.4%	79.4µM*	63.8%
CCS(=O)(=O)N1CCC(NC(=O)C(Cc2cc(OC)ccc2OC)NC(C)=O)CC1 (stereo not drawn)	-9.7%	55.0%	-1.2	-3.6%	-3.0%	22.1%
O=C(COc1ccccc1F)Nc1ccc2nc(SCC(=O)N3CCCC3)sc2c1	-9.9%	2.4%[59 µM]	·	·	-33.5%	50.2%
CC1(C)CC(NC(=O)c2ccc(Cl)c(S(=O)(=O)N(Cc3ccccc3)c3ccccc3)c2)CC(C)(C)N1	?	-5.1%[59 µM]	6.8	-4.6%	-2.3%	?
COc1ccc(S(=O)(=O)NC(C)C(=O)Nc2ccccc2F)cc1 (stereo not drawn)	-4.0%	39.8µM*	-17.4	-19.9%	-2.4%	18.6%
O=[N+]([O-])c1cc(Cl)cc(C2=NCCN2)c1	-17.9%	35.5µM*	·	-10.2%	3.9%	2.0%
O=C(Cc1nnc(-c2nc3ccccc3[nH]2)o1)Nc1cc(C(F)(F)F)ccc1Cl	-10.3%	·	·	·	·	·
Cc1ccc(C(=O)CC2(O)C(=O)N(Cc3ccccc3)c3ccccc32)c(C)c1 (stereo not drawn)	39.8µM*	2.24µM*	·	·	10µM*	?
